Assay outcomes: PubChem BioAssay, several laboratories
SMARCA2 activ – increases SMARCA2 function in MMTV reporter cells; MG213 cells, MMTV-luciferase reporter, dexamethasone, overnight; activation, % at 9.1 µM; 1% of 370,000 active; in the data active means activation above about 7.8%
AF4-AF9 inh – blocks AF4 peptide binding to human AF9; P42568; AlphaScreen, biotin-AF4 peptide binding to FLAG-AF9; inhibition, % at 10 µM; 0.47% of 350,000 active;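 active means every replicate reaching a set inhibition limit, whatever the replicate mean, cut at about 25% in these data; inconclusive means mean inhibition reaches that limit but some replicates miss it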
esBAF inh – SWI/SNF esBAF complex inhibition. mouse ES cells, Bmi1-luciferase knock-in reporter, 24 h; 100% = twice the neutral-well signal. reporter increase, % at 12.5 µM. 2% of 350,000 active. AID 602393; in the data active means activation above about 40%; inconclusive means no clear call, values can overlap the other calls;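 further: a rise in the Bmi1 reporter signal indicates esBAF inhibition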
MITF act – activators of MITF-driven TRPM1 promoter activity in SK-MEL-5 cells; SK-MEL-5 TRPM1-promoter luciferase, 24 h; % of positive control, neutral wells = 0; activation, % at 12.5 µM; 0.75% of 300,000 active; AID 588334;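 active means mean activation of at least 80% with every replicate also reaching 80%; inconclusive means mean reaches 80% but some replicate falls short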
Wnt act – activates Wnt/beta-catenin signaling in a reporter cell assay; activator, plate reader; activation, % at 9.35 µM; AID 743398; 1.2% of 300,000 active; in the data active means activation above about 30%, passing the limit was not always enough; inconclusive means no clear call, values can overlap the other calls
FGF22 binding – shifts melting point of recombinant human FGF22; activity (Tm shift, normalised), % at 9.99 µM; recombinant FGF22 thermal shift, SYPRO orange fluorescence; percent of sucrose octasulfate shift, DMSO zero; 1.5% of 340,000 active; Q9HCT0; AID 651658;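 active means mean Tm shift, scaled 0 neutral to 100 positive control, at about 1.3% or above, every replicate too, limit read from the data; inconclusive means no clear call, values can overlap the other calls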
Target sequence (Q9HCT0 whole entry, looked up): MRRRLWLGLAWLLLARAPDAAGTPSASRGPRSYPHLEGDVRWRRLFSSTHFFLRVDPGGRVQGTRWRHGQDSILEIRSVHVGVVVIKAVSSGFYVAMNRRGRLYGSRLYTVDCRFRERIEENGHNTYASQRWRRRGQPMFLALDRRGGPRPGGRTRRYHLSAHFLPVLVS
Numbers stand for hits; . = inactive; ? = inconclusive; / = no result given. Only some compounds are listed: those with a hit (about 4.3% of all), similar ones and a draw of the others.

SMILES	SMARCA2 activ	AF4-AF9 inh	esBAF inh	MITF act	Wnt act	FGF22 binding
CC(C)(C)C(=O)NNC(=O)c1cc2sccc2s1	.	.	/	.	41	.
Cc1nn2c(N)c(-c3ccccc3)cnc2c1-c1ccc(Cl)cc1	.	.	?	101.1	.	.
CCC(=O)N1CC2(CN(Cc3ccc(Cl)cc3)C2)c2c(n(C)c3cc(OC)ccc23)[C@H]1CO	/	29	/	/	/	.
O=C(NCCc1nc2ccccc2[nH]1)c1ccc(Cl)c([N+](=O)[O-])c1	.	.	/	.	.	.
Fc1ccc(CNc2ccn3nc(-c4ccccc4)cc3n2)cc1	.	.	64	/	.	.
CC(=O)c1ccc(-n2nnnc2SCC(=O)Nc2sc(C)c(C)c2C#N)cc1	.	.	/	.	.	44
CC(C)(C)c1ccc(S(=O)(=O)N2CCC(C(=O)NCc3cccs3)CC2)cc1	.	/	/	/	/	/
COc1cccc(C(C(=O)NC2CCCCC2)N(C(=O)c2cccs2)c2ccc3c(c2)OCO3)c1 (stereo not drawn)	.	.	/	.	.	44.2
Cc1ccc(/C=N/NC(=O)c2nnn(-c3nonc3N)c2CSc2ccccc2)o1	.	.	.	.	.	42.9
COc1ccccc1C(C)Nc1ccc(S(=O)(=O)N2CCN(C)CC2)cc1[N+](=O)[O-] (stereo not drawn)	.	28.4	.	.	.	.
Cc1ccc(O)c(NC(=O)CCC2CCCCC2)c1	.	/	/	84	/	/
N#Cc1ccc(OCCOCCNC2CCCC2)cc1	.	.	/	.	.	43.9
O=C(c1cc(=O)c2ccccc2o1)N1CCN(c2ccccc2F)CC1	.	.	/	.	.	.
O=C(N/N=C/c1ccc2nccnc2c1)c1ccccc1O	.	.	/	/	38	.
O=C(NCCCc1ccccc1)c1ccccc1O	.	/	70.0	.	.	/
C[C@H]1CN([C@@H](C)CO)C(=O)c2cc(NS(=O)(=O)c3ccccc3)ccc2O[C@@H]1CN(C)C(=O)Nc1ccc2c(c1)OCO2	/	.	.	/	/	.
COCCCN1CN(S(=O)(=O)c2ccc(Cl)cc2)c2nc3ccccc3nc21	.	/	.	.	/	/
O=C(C[C@@H]1C[C@@H]2c3cc(NC(=O)c4cccnc4)ccc3O[C@@H]2[C@@H](CO)O1)NC1CCCC1	/	.	/	/	/	/
CO/N=C/C(C#N)c1ncc(C(F)(F)F)cc1Cl (stereo not drawn)	/	.	.	.	.	.
Cn1c(SCc2c(F)cccc2Cl)nnc1-c1cccs1	.	/	65	/	/	/
CCOc1cc(/C=C/C(=O)Nc2ccc(C(=O)NCCN(CC)CC)cc2)ccc1OCC(C)C	.	31	/	.	.	.
C(/C=C/c1ccccn1)=C\c1ccccc1	.	.	/	.	42	.
C[C@H]1CN([C@@H](C)CO)C(=O)c2cccc(NS(=O)(=O)c3ccccc3)c2O[C@@H]1CN(C)S(=O)(=O)c1ccc(Cl)cc1	/	/	.	/	/	.
Cc1ccc(C(=O)NC(C#N)=C(Cl)Cl)cc1	.	.	/	/	77	.
COc1ccc(CCNC(=O)c2cc(S(=O)(=O)N3CCCCC3)ccc2Cl)cc1	.	.	/	.	.	.
SMILES	SMARCA2 activ	AF4-AF9 inh	esBAF inh	MITF act	Wnt act	FGF22 binding
COCCNC(=S)N(Cc1cc2cc(C)ccc2n2nnnc12)C1CCCC1	.	.	.	.	.	43.1
C[C@@H]1CCCCO[C@@H](CN(C)C)[C@H](C)CN([C@H](C)CO)C(=O)c2cc(NC(=O)Nc3ccc4c(c3)OCO4)ccc2O1	/	.	.	/	/	.
O=C(NCCN1CCCCC1)Nc1ccc(F)c(Cl)c1	.	/	.	.	/	/
COCC(=O)Nc1ccc2c(c1)C(=O)N(C)C[C@@H](OC)[C@@H](C)CN(CCc1ccccc1)[C@@H](C)CO2	/	.	.	/	/	/
CCCNC(=O)N(C)C[C@H]1Oc2ncc(C#CC3CC3)cc2C(=O)N([C@H](C)CO)C[C@H]1C	/	.	.	/	/	.
COc1cc(NC(=O)c2c(F)c(F)c(F)c(F)c2F)c(OC)cc1Cl	.	/	.	.	/	/
CCCNC(=O)c1noc2c1CCc1cc(OC)ccc1-2	.	.	.	.	.	.
O=C(Nc1ccc(CN2CCOCC2)cc1)c1ccccc1F	.	/	.	/	39.2	/
O=C(Nc1cccc(C(F)(F)F)c1)c1c(O)c2ccccc2[nH]c1=O	/	/	.	/	/	/
COCC(=O)N[C@@H]1C=C[C@@H](CC(=O)NCc2ccccc2OC)O[C@H]1CO	/	.	.	/	/	.
CCCC(=O)Nc1ccc(-c2nc3ncccc3o2)cc1	.	.	.	/	37	.
